# Inconclusive results are not listed. Where a call stands in place of a potency, no number is given. Calls of active or inactive are those of the source. Unless noted, the call rests on the fitted dose curve; in most records, active means well fitted curve in the direction sought with a large enough effect; inconclusive means small, poorly fitted or top-dose-only effect, or another doubt; inactive means no such curve, though single readings can be large; an effect the other way counts as inactive or inconclusive.
# How the values were obtained:
# [1] = qHTS for differential inhibitors of proliferation of Plasmodium falciparum line D10 (AID 1877);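 further: parasites grown with compound for 72 h before DNA staining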; further: potency means the concentration at half of the fitted maximal effect
# [2] = qHTS for differential inhibitors of proliferation of Plasmodium falciparum line Dd2 (AID 1882); conditions: Potency: Plasmodium falciparum Dd2 proliferation inhibition; further: nearly all actives have a fitted effect of over 65% in size; further: potency means the concentration at half of the fitted maximal effect
# Outline: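 Dd2-infected erythrocytes (0.3% parasitemia, 2.5% hematocrit final) incubated with compound 72 h at 37 C, 5% CO2; lysed with saponin/Triton buffer containing SYBR Green I, incubated overnight in the dark, then read by fluorescence (485/535 nm). Normalized to 0.29 uM artemisinin and DMSO.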
# [3] = qHTS for differential inhibitors of proliferation of Plasmodium falciparum line W2 (AID 1883); conditions: Potency: Plasmodium falciparum W2 proliferation inhibition;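 further: parasites grown with compound for 72 h before lysis and staining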; further: potency means the concentration at half of the fitted maximal effect
# [4] = qHTS for differential inhibitors of proliferation of Plasmodium falciparum line HB3 (AID 1886); conditions: Potency: Plasmodium falciparum HB3 proliferation inhibition;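 further: parasites grown with compound for 72 h before SYBR Green readout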; further: potency means the concentration at half of the fitted maximal effect
# [5] = qHTS Assay for Modulators of Human Peripheral Myelin Protein 22 (PMP22) Expression/Activity (AID 1967; active means well fitted curve in the direction sought with a large enough effect in the signal ratio; the % refers to the signal ratio)
# Outline: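 Quantitative HTS in a mouse Schwann cell line expressing dual click beetle luciferases: Pmp22 promoter (green) and control EF-alpha promoter (red). After 24h treatment, corrected green/red signal ratio gave %Activity relative to untreated cells.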
# [6] = target: Ferritin light chain (Equus caballus) (UniProt P02791); assay: qHTS Validation Assay for Identification of Novel General Anesthetics (AID 2323); further: series mostly up to about 77 µM
# Ferritin light chain (Equus caballus), sequence (P02791 2-175 limits assumed): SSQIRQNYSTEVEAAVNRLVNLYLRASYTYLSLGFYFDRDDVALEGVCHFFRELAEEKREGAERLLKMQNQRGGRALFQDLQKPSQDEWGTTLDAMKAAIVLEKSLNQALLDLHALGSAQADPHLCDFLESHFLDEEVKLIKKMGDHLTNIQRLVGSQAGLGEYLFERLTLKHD
# Outline: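 Apoferritin from horse spleen (10 uM) was mixed with 1-aminoanthracene at 50% saturation in PBS, then compounds were added. After 10 min at room temperature, fluorescence was read (ex 380 nm, em 535 nm) and normalized to free-probe and complex controls.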
# [7] = target: ATP-dependent DNA helicase Q1 (Homo sapiens) (UniProt P46063); assay: qHTS Validation Assay for Inhibitors of RecQ-Like Dna Helicase 1 (RECQ1) (AID 2353)
# ATP-dependent DNA helicase Q1 (Homo sapiens), sequence (P46063 whole entry, looked up): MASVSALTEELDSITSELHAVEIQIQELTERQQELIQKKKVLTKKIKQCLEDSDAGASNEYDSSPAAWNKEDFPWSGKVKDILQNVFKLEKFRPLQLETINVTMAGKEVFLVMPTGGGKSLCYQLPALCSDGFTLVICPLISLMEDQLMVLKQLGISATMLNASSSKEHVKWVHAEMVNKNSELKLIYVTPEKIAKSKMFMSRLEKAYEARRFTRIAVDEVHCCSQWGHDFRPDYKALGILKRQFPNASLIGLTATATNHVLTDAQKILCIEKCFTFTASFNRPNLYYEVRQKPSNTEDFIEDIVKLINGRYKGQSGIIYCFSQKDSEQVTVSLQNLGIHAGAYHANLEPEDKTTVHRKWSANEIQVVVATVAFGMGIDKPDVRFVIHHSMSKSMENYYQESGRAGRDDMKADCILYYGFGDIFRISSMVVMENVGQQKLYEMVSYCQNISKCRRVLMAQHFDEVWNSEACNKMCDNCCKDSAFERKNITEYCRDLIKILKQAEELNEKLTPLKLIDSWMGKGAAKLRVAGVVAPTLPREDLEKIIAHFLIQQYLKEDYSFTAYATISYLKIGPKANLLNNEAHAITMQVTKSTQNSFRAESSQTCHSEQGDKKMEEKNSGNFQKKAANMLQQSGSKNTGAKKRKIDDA
# Outline: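 50 nM RECQ1T1 preincubated 15 min with compound in Tris pH 8.0 buffer with MgCl2, DTT, Tween-20 and 2.5 ug/ml poly(dI-dC); started with 200 nM TAMRA/BHQ-2 forked duplex and 2 mM ATP. Unwinding read as fluorescence (525/598 nm), two reads 2 h apart.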
# [8] = Cytometric Cell-Based qHTS for Inhibitors of the mTORC1 Signaling Pathway in MEF (Tsc2-/-, p53-/-) Cells (AID 2660);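 further: percent of cells above a phospho-rpS6 to PI ratio cutoff in each well; series mostly up to about 38 µM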
# Outline: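 Readout: Alexa-488 phospho-rpS6 (Ser235/236) intensity divided by PI intensity, thresholded against 7.5 nM rapamycin wells and reported as % positive cells. PI cell count served as the viability measure. Compound exposure was 24 hrs at 37 degree Celsius.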
# [9] = High Content Imaging Cell-Based qHTS for Inhibitors of the mTORC1 Signaling Pathway in MEF (Tsc2-/-, p53-/-) Cells (AID 2666);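 further: percent of cells scored positive for phospho-rpS6 Ser235/236 immunostaining by imaging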
# Outline: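 Phospho-rpS6 (Ser235/236) immunofluorescence, normalized and scored as % positive cells using rapamycin and DMSO controls, was read in empty-vector Tsc2-/-, p53-/- MEFs after 24 h compound exposure at 37 C; propidium iodide counted cells.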
# [10] = High Content Imaging Cell-Based qHTS for Inhibitors of the mTORC1 Signaling Pathway in MEF Cells (AID 2667); further: potency means the concentration at half of the fitted maximal effect
# Outline: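 WT MEFs (Tsc2-/-, p53-/- re-expressing Tsc2), in DMEM + 10% FBS, were treated with compound for 24 h at 37 C. Cells were then fixed and stained for phospho-rpS6 Ser235/236 with propidium iodide as cell count. Values are % positive cells, with thresholds set against rapamycin-treated cells.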
# [11] = Cytometry Cell-Based qHTS for Inhibitors of the mTORC1 Signaling Pathway in MEF cells (AID 2668); further: potency means the concentration at half of the fitted maximal effect
# Outline: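 Pathway inhibition in WT Tsc2-rescued Tsc2-/-, p53-/- MEFs is measured as the Alexa-488 phospho-rpS6 to propidium iodide intensity ratio after 24 hrs of compound at 37 degree Celsius. PI-stained cell number gives viability.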
# [12] = Validation screen for small molecules that induce DNA re-replication in MCF 10A normal breast cells (AID 463097); further: nearly all actives have a fitted effect of over 60% in size; further: potency means the concentration at half of the fitted maximal effect
# Outline: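 DNA re-replication was detected as a rise in nuclei with elevated Hoechst fluorescence after a 48 hr compound exposure of MCF 10A cells at 37 C.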
# [13] = target: DNA polymerase III PolC-type (Bacillus subtilis (strain 168)) (UniProt P13267); assay: qHTS Validation Assay for the Inhibitors of DNA Replication in Gram-Positive Bacteria (AID 485295);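 further: reconstituted holoenzyme with PolC plus beta clamp SSB and primase; PicoGreen fluorescence of double-stranded DNA made on primed circular M13 template; series mostly up to about 57 µM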
# DNA polymerase III PolC-type (Bacillus subtilis (strain 168)), sequence (P13267 whole entry, looked up): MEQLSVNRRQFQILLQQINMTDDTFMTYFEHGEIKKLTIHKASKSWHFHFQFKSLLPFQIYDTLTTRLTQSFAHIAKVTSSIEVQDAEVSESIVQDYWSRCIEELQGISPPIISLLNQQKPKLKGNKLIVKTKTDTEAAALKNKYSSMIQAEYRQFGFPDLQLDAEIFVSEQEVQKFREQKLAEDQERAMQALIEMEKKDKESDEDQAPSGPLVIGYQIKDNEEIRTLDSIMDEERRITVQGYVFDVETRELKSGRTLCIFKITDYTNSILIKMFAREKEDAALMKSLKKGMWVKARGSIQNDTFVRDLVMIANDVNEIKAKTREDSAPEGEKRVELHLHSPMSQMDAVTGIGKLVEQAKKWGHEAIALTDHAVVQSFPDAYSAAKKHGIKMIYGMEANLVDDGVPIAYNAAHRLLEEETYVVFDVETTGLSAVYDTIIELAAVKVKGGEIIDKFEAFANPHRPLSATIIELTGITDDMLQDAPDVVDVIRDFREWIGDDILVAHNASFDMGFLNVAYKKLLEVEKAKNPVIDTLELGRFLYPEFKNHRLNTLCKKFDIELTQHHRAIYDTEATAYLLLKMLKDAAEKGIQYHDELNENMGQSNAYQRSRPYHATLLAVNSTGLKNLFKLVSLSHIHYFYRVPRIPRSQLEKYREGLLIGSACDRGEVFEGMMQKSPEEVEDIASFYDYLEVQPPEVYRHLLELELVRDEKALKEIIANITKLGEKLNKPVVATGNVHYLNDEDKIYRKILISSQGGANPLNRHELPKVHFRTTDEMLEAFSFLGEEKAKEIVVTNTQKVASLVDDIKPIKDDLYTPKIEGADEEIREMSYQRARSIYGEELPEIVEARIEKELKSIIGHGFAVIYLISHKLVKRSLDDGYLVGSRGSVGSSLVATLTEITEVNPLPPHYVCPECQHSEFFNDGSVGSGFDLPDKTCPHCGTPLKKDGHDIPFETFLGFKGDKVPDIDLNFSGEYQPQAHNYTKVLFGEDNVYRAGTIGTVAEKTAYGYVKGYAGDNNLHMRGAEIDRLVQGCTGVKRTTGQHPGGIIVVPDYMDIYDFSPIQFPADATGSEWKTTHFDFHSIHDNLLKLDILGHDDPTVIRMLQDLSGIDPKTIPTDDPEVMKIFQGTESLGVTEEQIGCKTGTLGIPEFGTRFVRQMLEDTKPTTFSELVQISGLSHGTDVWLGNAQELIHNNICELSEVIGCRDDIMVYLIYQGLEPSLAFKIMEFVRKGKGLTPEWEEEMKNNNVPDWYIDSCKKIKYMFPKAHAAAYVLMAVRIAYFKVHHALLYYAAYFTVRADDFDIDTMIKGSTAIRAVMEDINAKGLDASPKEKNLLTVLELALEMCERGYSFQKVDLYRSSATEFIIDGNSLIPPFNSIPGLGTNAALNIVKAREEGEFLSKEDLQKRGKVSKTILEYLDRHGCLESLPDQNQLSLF
# Outline: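 Primed replication of single-stranded M13Gori by a four-protein B. subtilis holoenzyme is measured at room temperature. Double-stranded product is quantified by PicoGreen fluorescence after an EDTA stop; inhibition is scaled between DMSO and EDTA controls.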
# [14] = target: Tumor susceptibility gene 101 protein (Homo sapiens) (UniProt Q99816); assay: qHTS Validation Assay for Iinhibitors of HIV-1 Budding by Blocking the Interaction of PTAP/TSG101 (AID 485342; calls by dose curve)
# Tumor susceptibility gene 101 protein (Homo sapiens), sequence (Q99816 whole entry, looked up, the tested form may be a part): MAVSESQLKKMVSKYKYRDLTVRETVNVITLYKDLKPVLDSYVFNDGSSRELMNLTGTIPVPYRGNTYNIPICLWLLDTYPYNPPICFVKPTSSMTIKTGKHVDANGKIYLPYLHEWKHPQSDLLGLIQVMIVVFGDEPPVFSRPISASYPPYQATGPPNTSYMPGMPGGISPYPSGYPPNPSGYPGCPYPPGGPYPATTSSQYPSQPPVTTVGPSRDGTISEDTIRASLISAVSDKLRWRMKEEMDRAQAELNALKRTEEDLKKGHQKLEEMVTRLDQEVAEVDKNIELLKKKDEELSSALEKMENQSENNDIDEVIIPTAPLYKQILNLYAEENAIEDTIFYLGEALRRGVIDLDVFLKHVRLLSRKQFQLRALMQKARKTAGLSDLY
# Outline: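 Fluorescence anisotropy measured PTAP-Tsg101 interaction. Final concentrations were 10 uM protein domain and 50 nM labeled peptide, equilibrated 20 min at room temperature.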
# [15] = qHTS Validation Assay to Find Inhibitors of Chronic Active B-Cell Receptor Signaling (AID 485345; active means well fitted curve in the direction sought with a large enough effect in the main read-out, with a control signal flat, not every such curve was filed as active)
# Outline: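 TMD8 ABC-DLBCL cells stably carrying doxycycline-inducible IkappaBalpha–green luciferase fusion plus unfused red luciferase; compounds 46 uM to 3 nM, 4 h at 37C with doxycycline. Corrected green/red luminescence ratio normalized to 10 uM MG-132 and basal cell wells; curves fitted.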
# [16] = target: RecQ-like DNA helicase BLM (Homo sapiens) (UniProt P54132); assay: qHTS Validation Assay for Inhibitors of Bloom's syndrome helicase (BLM) (AID 2364)
# RecQ-like DNA helicase BLM (Homo sapiens), sequence (P54132 whole entry, looked up): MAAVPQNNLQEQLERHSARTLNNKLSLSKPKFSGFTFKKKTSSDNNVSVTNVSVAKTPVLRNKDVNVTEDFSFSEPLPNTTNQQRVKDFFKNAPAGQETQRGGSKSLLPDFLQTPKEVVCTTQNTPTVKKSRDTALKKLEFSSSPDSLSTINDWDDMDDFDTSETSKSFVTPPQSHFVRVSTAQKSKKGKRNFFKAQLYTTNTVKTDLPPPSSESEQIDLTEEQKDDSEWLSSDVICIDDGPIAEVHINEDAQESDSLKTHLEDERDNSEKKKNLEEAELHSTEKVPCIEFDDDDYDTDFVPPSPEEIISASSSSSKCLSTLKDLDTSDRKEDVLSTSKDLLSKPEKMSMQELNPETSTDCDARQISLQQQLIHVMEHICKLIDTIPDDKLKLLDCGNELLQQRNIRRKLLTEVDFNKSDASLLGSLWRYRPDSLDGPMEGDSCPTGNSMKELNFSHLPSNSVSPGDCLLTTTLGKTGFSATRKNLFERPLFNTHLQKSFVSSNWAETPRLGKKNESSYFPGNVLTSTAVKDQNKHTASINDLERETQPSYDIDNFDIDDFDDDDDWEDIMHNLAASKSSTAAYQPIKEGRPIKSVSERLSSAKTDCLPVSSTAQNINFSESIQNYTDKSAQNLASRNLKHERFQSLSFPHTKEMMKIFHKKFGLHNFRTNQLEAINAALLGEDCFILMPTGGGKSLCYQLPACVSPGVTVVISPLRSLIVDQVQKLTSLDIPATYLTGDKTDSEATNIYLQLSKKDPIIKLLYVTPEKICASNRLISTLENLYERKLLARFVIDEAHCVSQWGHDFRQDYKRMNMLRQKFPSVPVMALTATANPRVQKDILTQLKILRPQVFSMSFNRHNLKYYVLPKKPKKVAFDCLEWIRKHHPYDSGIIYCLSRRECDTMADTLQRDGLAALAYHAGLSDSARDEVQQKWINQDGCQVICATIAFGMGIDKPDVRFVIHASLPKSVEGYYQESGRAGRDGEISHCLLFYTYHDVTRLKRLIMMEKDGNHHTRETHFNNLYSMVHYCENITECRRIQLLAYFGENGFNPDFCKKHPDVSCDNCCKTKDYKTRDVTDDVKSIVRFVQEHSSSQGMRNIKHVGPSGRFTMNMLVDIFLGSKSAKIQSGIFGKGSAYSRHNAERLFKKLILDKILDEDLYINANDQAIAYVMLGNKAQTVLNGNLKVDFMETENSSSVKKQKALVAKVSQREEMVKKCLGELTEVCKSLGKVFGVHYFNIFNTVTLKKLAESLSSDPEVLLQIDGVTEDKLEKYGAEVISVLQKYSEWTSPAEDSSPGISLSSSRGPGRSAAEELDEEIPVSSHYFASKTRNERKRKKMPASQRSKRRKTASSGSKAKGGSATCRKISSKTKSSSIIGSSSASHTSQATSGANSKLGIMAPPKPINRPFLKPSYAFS
# Outline: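 50 nM BLM preincubated 15 min at room temperature with compound in pH 8.0 Tris buffer containing 2.5 ug/ml poly(dI-dC); started with 200 nM TAMRA/BHQ-2 forked duplex and 2 mM ATP (final). Unwinding read as TAMRA fluorescence increase, two reads 2 h apart.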
# [17] = target: Ubiquitin carboxyl-terminal hydrolase 2 (Homo sapiens) (UniProt O75604); assay: qHTS Validation Assay for Inhibitors of Ubiquitin-specific Protease USP2a Using CHOP2 as the Reporter (AID 463106)
# Ubiquitin carboxyl-terminal hydrolase 2 (Homo sapiens), sequence (O75604 whole entry, looked up): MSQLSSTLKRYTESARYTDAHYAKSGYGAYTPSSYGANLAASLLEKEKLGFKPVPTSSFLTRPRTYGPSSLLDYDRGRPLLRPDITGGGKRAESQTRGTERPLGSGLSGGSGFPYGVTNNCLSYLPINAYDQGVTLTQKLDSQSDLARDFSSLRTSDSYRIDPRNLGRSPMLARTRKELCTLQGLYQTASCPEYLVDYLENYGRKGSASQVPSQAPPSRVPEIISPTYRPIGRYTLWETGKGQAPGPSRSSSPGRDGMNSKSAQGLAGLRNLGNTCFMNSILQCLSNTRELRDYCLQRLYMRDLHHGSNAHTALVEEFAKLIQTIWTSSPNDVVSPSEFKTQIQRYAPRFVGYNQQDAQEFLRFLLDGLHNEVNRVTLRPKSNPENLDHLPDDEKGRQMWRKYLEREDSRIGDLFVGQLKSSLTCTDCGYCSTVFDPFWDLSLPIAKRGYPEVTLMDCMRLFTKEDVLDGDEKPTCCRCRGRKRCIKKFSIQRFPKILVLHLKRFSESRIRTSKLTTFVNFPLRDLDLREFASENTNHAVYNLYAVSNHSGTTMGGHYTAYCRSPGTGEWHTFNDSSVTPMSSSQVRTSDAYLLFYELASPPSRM
# Outline: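 USP2 core (10 nM final) was preincubated with compound 30 min at RT in pH 8.0 Tris/CaCl2/beta-ME/CHAPS buffer. Ub-CHOP2 and reporter substrate (25 nM final each) were then added, with fluorescence (Ex 485/Em 531) read after 60 min. Data were normalized to NEM full inhibition and fitted to concentration-response curves.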
Structure (SMILES),Potency [1],Potency [2],Potency [3],Potency [4],outcome [5],Potency [6],Potency [7],outcome [8],Potency [9],Potency [10],Potency [11],Potency [12],Potency [13],outcome [14],outcome [15],Potency [16],Potency [17]
C=CCn1c(=O)c2c(nc(-c3ccc(S(=O)(=O)O)cc3)n2C)n(C)c1=O,inactive,inactive,inactive,inactive,inactive,inactive,inactive,inactive,inactive,inactive,inactive,inactive,inactive,inactive,inactive,–,–
NC(N)=[N+]1CCc2ccccc2C1,inactive,inactive,inactive,inactive,–,inactive,inactive,inactive,inactive,inactive,–,inactive,inactive,inactive,inactive,inactive,inactive
CC(=O)N[C@@H](Cc1c[nH]c2ccccc12)C(=O)OCc1cc(C(F)(F)F)cc(C(F)(F)F)c1,inactive,inactive,inactive,inactive,inactive,–,inactive,inactive,inactive,inactive,inactive,inactive,inactive,inactive,–,–,inactive
O=C(O)[C@H]1NCCC[C@H]1C(=O)O,inactive,inactive,inactive,inactive,inactive,–,inactive,inactive,inactive,inactive,inactive,inactive,inactive,inactive,–,–,inactive
NCCCCN=C(N)N,inactive,inactive,inactive,inactive,–,–,inactive,inactive,inactive,inactive,inactive,inactive,inactive,inactive,inactive,–,inactive
NC(N)=N[C@@H](CCC(=O)O)C(=O)O,inactive,inactive,inactive,inactive,–,inactive,inactive,inactive,inactive,inactive,inactive,inactive,inactive,inactive,inactive,–,inactive
CN1CCCC1CCOC(C)(c1ccccc1)c1ccc(Cl)cc1 (stereo not given),11.2 µM (active),10 µM (active),2.51 µM (active),5.01 µM (active),–,inactive,inactive,inactive,inactive,14.7 µM (active),–,–,inactive,inactive,–,–,inactive
c1ccc(CN2CCC3(CCCc4ccccc43)CC2)cc1,12.6 µM (active),11.2 µM (active),4.47 µM (active),7.94 µM (active),–,inactive,inactive,inactive,inactive,inactive,–,inactive,inactive,inactive,–,–,inactive
N=C(N)c1ccc(OCCCCCOc2ccc(C(=N)N)cc2)cc1 (tested in a mixture with another compound),0.199 µM (active),1 µM (active),0.355 µM (active),0.224 µM (active),–,–,inactive,inactive,inactive,11.7 µM (active),10.4 µM (active),–,inactive,inactive,inactive,inactive,inactive
N[C@H](C(=O)O)[C@H](O)C(=O)O,inactive,inactive,inactive,inactive,–,inactive,inactive,inactive,inactive,inactive,inactive,inactive,inactive,inactive,inactive,–,inactive
CC(C)(C)c1cc(/C=C(\C#N)C(N)=S)cc(C(C)(C)C)c1O,8.91 µM (active),8.91 µM (active),2.82 µM (active),6.31 µM (active),–,–,inactive,inactive,inactive,–,–,3.16 µM (active),inactive,inactive,–,–,inactive
CC(C)C[C@H](NC(=O)[C@H](O)[C@H](N)Cc1ccccc1)C(=O)O,inactive,inactive,inactive,inactive,–,inactive,inactive,inactive,inactive,inactive,inactive,inactive,inactive,–,inactive,–,inactive
CC(=O)[C@H]1CCC2C3CC=C4C[C@@H](OS(=O)(=O)O)CC[C@]4(C)C3CC[C@@]21C (stereo not given in full),inactive,inactive,inactive,inactive,–,–,inactive,inactive,inactive,inactive,inactive,inactive,inactive,inactive,inactive,inactive,inactive
O=C1C2C=CC=CC2=NC(=S)N1CCN1CCC(=C(c2ccc(F)cc2)c2ccc(F)cc2)CC1 (stereo not given),inactive,inactive,10 µM (active),–,–,–,inactive,inactive,inactive,inactive,inactive,7.08 µM (active),–,inactive,inactive,–,inactive
COC(=O)[C@H](NC(=O)c1cc(-c2ccccc2)nc2ccccc12)c1ccccc1,inactive,inactive,12.6 µM (active),–,–,inactive,inactive,–,inactive,inactive,inactive,inactive,inactive,inactive,–,–,inactive
CN(C)S(=O)(=O)c1ccc2c(c1)/C(=C/c1cc3c([nH]1)CCCC3)C(=O)N2,3.55 µM (active),7.08 µM (active),3.55 µM (active),3.98 µM (active),–,–,inactive,–,inactive,inactive,–,–,inactive,inactive,–,–,inactive
CCCN(CCc1ccccc1)C1CCc2c(O)cccc2C1 (stereo not given),5.01 µM (active),2 µM (active),1 µM (active),2.51 µM (active),–,–,inactive,inactive,inactive,inactive,inactive,inactive,inactive,inactive,inactive,inactive,inactive
Nc1nc2[nH]c(=O)cnc2c(=O)[nH]1,inactive,inactive,inactive,inactive,–,–,inactive,inactive,inactive,inactive,inactive,inactive,inactive,inactive,–,inactive,–
N[C@H]1CONC1=O,inactive,inactive,inactive,inactive,–,inactive,inactive,inactive,inactive,inactive,–,inactive,inactive,inactive,inactive,–,–
C=CCN1CCc2c(cc(O)c(O)c2Br)[C@@H](c2ccccc2)C1,11.2 µM (active),8.91 µM (active),3.98 µM (active),7.08 µM (active),–,inactive,inactive,inactive,inactive,–,–,–,inactive,inactive,inactive,–,inactive
C=CCN1CCc2cc(O)c(O)cc2C(c2ccccc2)C1 (stereo not given),11.2 µM (active),12.6 µM (active),7.94 µM (active),11.2 µM (active),–,inactive,inactive,inactive,inactive,inactive,–,inactive,–,inactive,inactive,–,inactive
O=C(O)C1CCCNC1 (stereo not given),inactive,inactive,–,inactive,inactive,inactive,inactive,inactive,inactive,inactive,inactive,inactive,inactive,inactive,–,inactive,inactive
CC1=C(C(=O)O)N2C(=O)[C@@H](NC(=O)C(N)C3=CCC=CC3)[C@H]2SC1 (stereo not given in full),inactive,inactive,inactive,inactive,–,–,inactive,inactive,inactive,inactive,inactive,inactive,inactive,inactive,inactive,–,inactive

# Source: PubChem BioAssay (NCATS)
